High-throughput results as filed in PubChem BioAssay.
HUVEC tox IL1B = toxic to HUVEC cells under IL-1B stimulation; HUVEC cell count loss, Hoechst imaging, IL-1B stimulated; cell count reduction, % at 2 µM; 94,000 tested, 0.41% active; AID 845;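 active = cell count reduction more than 3 SD above the screen-wide mean, cut at about 70% in these data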;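 also: normalized per plate to untreated control cells as the no-loss baseline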
F-actin modifier = alters cytoskeleton assembly in HUVEC cells; inhibition, % at 2 µM; 91,000 tested, 0.18% active; HUVEC TNFa F-actin phalloidin imaging, high content;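 active = inhibition above the batch mean plus 3 SD and confirmed as a hit by visual image inspection, cut at about 30% in these data, passing the limit was not always enough; inconclusive = above the inhibition threshold but rejected on visual inspection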
VCAM1 TNFa inh = reduces TNF alpha induced VCAM1 expression in HUVEC; HUVEC TNFa-induced VCAM-1 immunofluorescence, high-content imaging; inhibition, % at 2 µM; 95,000 tested, 0.48% active;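 active = inhibition above the batch mean plus 3 SD, with images confirmed as a hit by eye, cut at about 37% in these data; inconclusive = inhibition above that limit but hit not confirmed in images; inactive = inhibition not above that limit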;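 also: 0% = TNF-stimulated DMSO wells and 100% = unstimulated control wells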
HUVEC tox TNFa = toxic to HUVEC cells under TNF alpha stimulation | HUVEC TNFalpha-stimulated, Hoechst cell count, imaging | cell count reduction, % at 2 µM | 93,000 tested, 0.17% active;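 active = cell count reduction exceeding the screen mean by over 5 SD, scaled to untreated wells per plate, cut at about 78% in these data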;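 also: cells counted after 24 h of TNF alpha exposure following the 1 h pretreatment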
IL1B NFkB pot = enhances IL-1B driven NFkB nuclear translocation | HUVEC IL-1B NFkB p65 nuclear translocation imaging | 94,000 tested, 0.3% active | activation, % at 2 µM;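 active = activation above 40%, about the mean plus 3 SD, also judged a hit on visual image review; inconclusive = activation above 40% but not a hit on visual review; inactive = activation not above 40% and no visual hit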;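 also: percent activation is computed from the nuclear over cytoplasmic p65 intensity ratio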
NFkB transloc inh = blocks IL-1B driven NFkB nuclear translocation in HUVEC cells; HUVEC IL-1B NFkB p65 nuclear translocation imaging; inhibition, % at 2 µM; 94,000 tested, 0.43% active; AID 796;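 active = inhibition above about 30% together with a positive call from visual inspection of the well image, limit read from the data; inconclusive = inhibition above a set limit but visual check negative; inactive = inhibition not above a set limit, visual check negative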;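 also: nuclear over cytoplasmic p65 intensity ratio measured by imaging; 0% = IL-1B stimulated DMSO wells and 100% = unstimulated DMSO wells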
Starred values were filed as active, the others as inactive; ? = inconclusive; · = no result shown. Hits are enriched below; roughly 1.6% of the tested compounds scored in any of these assays.

SMILES | HUVEC tox IL1B | F-actin modifier | VCAM1 TNFa inh | HUVEC tox TNFa | IL1B NFkB pot | NFkB transloc inh
COc1cc(C2Nc3ccc4ncccc4c3C3=C2C(=O)CCC3)cc(OC)c1O (stereo not drawn) | 17 | -6 | 91* | -18 | -12 | 12
C/C(Cl)=C\Cn1c(NCCCn2ccnc2)nc2c1c(=O)n(C)c(=O)n2C | 17 | -35 | 88* | 89* | 19 | -19
Cc1ccc(-c2nn3c(C)nnc3s2)cc1NC(=O)C(C)C | 5 | -4 | 13 | -14 | 42* | -42
COc1cccc(CNc2cc(CSc3ccc(Cl)cc3)nc(C)n2)c1 | -7 | · | -11 | -38 | 14 | -14
COC(=O)C(NC(=O)c1ccc(Cl)cc1)(Nc1nc(C)cs1)C(F)(F)F (stereo not drawn) | -10 | 2 | 6 | -6 | 2 | -2
CN(C/C(O)=C(\C#N)c1ccccc1)C1CCCCC1 | -2 | 14 | 7 | -3 | 126* | -126
Cc1ccc(NC(=O)CSCC(=O)N2c3ccccc3CCc3ccccc32)cc1 | -26 | 7 | 8 | -2 | 2 | -2
CCCC(c1nnnn1CCOC)N1CCN(C(=O)c2ccco2)CC1 (stereo not drawn) | · | 15 | -16 | 6 | · | ·
Cc1nc(SCC(=O)c2ccc(Cl)cc2)c([N+](=O)[O-])[nH]1 | 7 | 1 | -1 | -2 | -6 | 6
O=C(CSc1nc(-c2ccccc2)cs1)NCc1ccco1 | -16 | 5 | 2 | -3 | -50 | 50*
O=C(O)C1CCCCN1S(=O)(=O)c1ccccc1 (stereo not drawn) | 0 | -17 | -11 | -9 | -6 | 6
CCCCS(=O)(=O)Nc1ccc2ncn(C)c(=O)c2c1 | 72* | 31 | 18 | -29 | 3 | -3
COc1ccc(NC(=O)CSc2nnc(C3CCCCC3)n2-c2ccccc2)cc1 | 55 | -13 | 15 | -1 | -81 | 81*
COc1ccc(CCNc2nc3ccccc3n3nnnc23)cc1OC | -26 | 6 | 11 | -9 | 2 | -2
COc1ccccc1-c1cc(C(=O)N/N=C/C=C/c2ccccc2[N+](=O)[O-])c2ccccc2n1 | -2 | 8 | -18 | 0 | 42* | -42
CCOC(=O)c1cnc(-n2nc(C)cc2C)nc1NCCO | -3 | -10 | 5 | -4 | -7 | 7
O=C(NCc1ccccn1)C1CCC(=O)N1C1CCCC1 (stereo not drawn) | -3 | 20 | -5 | -16 | -5 | 5
O=C(Cn1c(NCCO)nc2ccccc21)c1ccc(Cl)cc1 | -8 | -9 | -40 | -8 | 1 | -1
CC(=O)NC(C)C(=O)OCc1ccc(Cl)cc1Cl (stereo not drawn) | 1 | 15 | -1 | -4 | 25 | -26
C=CCn1c2ccccc2c2nnc(SCC(=O)NC(C(=O)OC)C(C)C)nc21 (stereo not drawn) | 89* | 11 | 14 | -14 | 15 | -16
Cc1ccccc1[C@@H]1C(C#N)=C(N)S[C@H]1C(=O)c1ccccc1 | -14 | 2 | -44 | -22 | 5 | -5
COc1ccccc1C1C(C(C)=O)=C(C)N=c2s/c(=C\c3cc(OC)c(OC)c(OC)c3)c(=O)n21 (stereo not drawn) | 84* | -12 | -16 | -23 | -98 | 98*
Cc1noc(NS(=O)(=O)c2ccc(NC(=O)CSc3ncccn3)cc2)c1C | 21 | -7 | -5 | 8 | ? | -46
COc1cc(NC(=O)C(C)C)ccc1NC(=O)c1ccco1 | -13 | -18 | 14 | -17 | -8 | 8
Cn1cnc2cc(NS(=O)(=O)c3ccc(Br)cc3)ccc21 | -1 | 18 | -34 | · | 6 | -6
SMILES | HUVEC tox IL1B | F-actin modifier | VCAM1 TNFa inh | HUVEC tox TNFa | IL1B NFkB pot | NFkB transloc inh
O=C(Nc1nccs1)c1csc2c1CCCC2 | -32 | -1 | 9 | 8 | 9 | -9
Cn1c(=O)oc2cc(S(=O)(=O)N3CCCC(C(=O)Nc4nccs4)C3)ccc21 (stereo not drawn) | 12 | 5 | 19 | -18 | 41* | -41
CCOC(=O)C1=C(CSc2nc3c(cc2C#N)CN(C)CC3)OC(N)=C(C#N)C1c1ccccc1 (stereo not drawn) | -71 | 12 | ? | 99* | -5 | 5
CCOc1cc(NC(=O)c2ccccc2C)c(OCC)cc1NC(=O)C1=Cc2ccccc2OC1 | -16 | -28 | 5 | 5 | 9 | -9
CN(CC(=O)Nc1sccc1C#N)C1CCCCC1 | -9 | -18 | 16 | 0 | 9 | -9
CCC(C)Sc1nc2c(c(=O)[nH]c(=O)n2C)n1C (stereo not drawn) | 91* | 20 | 0 | -9 | 7 | -7
CCc1nc2scc(-c3cccs3)c2c(=O)o1 | 8 | -13 | 14 | -17 | -45 | 45*
Cc1ccc(-c2nn(-c3ccccc3)cc2C=C2C(=O)CC(C)(C)CC2=O)cc1 | -12 | 1 | 8 | -4 | -6 | 6
Cc1nn(-c2ncc(C(F)(F)F)cc2Cl)c(=O)n1-c1ccccc1Cl | 19 | -1 | 17 | 13 | -31 | 31*
C=CCc1ccccc1OCC(O)CNC (stereo not drawn) | -16 | 67* | 56* | 94* | 4 | -4
N#Cc1ccc(-n2nccc2-c2cnc3n(c2=O)CCS3)cc1 | 8 | -13 | -1 | 13 | -9 | 9
C/C(Cl)=C/Cn1c(NCCCn2ccnc2)nc2c1c(=O)[nH]c(=O)n2C | -5 | -20 | 5 | -2 | -1 | 1
Cc1cc(NC(=O)CSc2nnnn2C)n(-c2ccccc2)n1 | 5 | 35* | -6 | -52 | 11 | -10
COc1cc(NC(=O)Cn2nc(C(F)(F)F)c3c2CCCC3)cc(OC)c1OC | 71* | -9 | -14 | -7 | 16 | -16
CCN1CCc2c(sc(NC(=S)NC(=O)c3ccccc3)c2C#N)C1 | 93* | · | 4 | -5 | -27 | 27
O=C(OCc1ccccc1)/C(=C/c1ccc(Cl)cc1)NC(=O)c1ccccc1Cl | -69 | -7 | 6 | 1 | 40* | -40
COc1cc(C(=O)Nc2cccc3cccnc23)cc(OC)c1OC | -18 | -30 | -12 | 32 | -39 | 39*
CCOC(=O)c1c(C)c(C(=O)O)n(C)c1C | -14 | 76* | -3 | -28 | -4 | 4
CCN1C(=O)c2cccc3c(NC(=O)c4ccc(OC)c(OC)c4)ccc1c23 | -55 | -6 | 2 | -7 | 16 | -16
Cc1ccc(S(=O)(=O)Nc2nncs2)cc1 | -30 | 12 | 13 | -6 | 55* | -55
Cc1cc(C(=O)OCC(=O)NCCc2ccccc2)c(C)o1 | -8 | 9 | 0 | -20 | 5 | -5
Cc1ccn2c(NC(=O)c3ccco3)c(-c3ccccc3)nc2c1 | -9 | 16 | 97* | -13 | 6 | -6
COc1ccc([N+](=O)[O-])cc1C1NN=C(c2ccccc2O)S1 (stereo not drawn) | 4 | 12 | 6 | -3 | -33 | 33*
COC(=O)C1=C(C)N=c2s/c(=C/c3cccs3)c(=O)n2C1c1ccc(F)cc1 (stereo not drawn) | -27 | -10 | -19 | · | -3 | 3
COc1ccc(CC(=O)Nc2ccc(-c3noc(-c4cccc(OC)c4)n3)cc2)cc1 | 13 | -20 | 39* | 10 | 8 | -8
O=C(Nc1ccc(NC(=O)C2CC2)cn1)c1ccccc1Cl | 88* | 8 | 2 | -2 | -10 | 10
CCCCNC(=O)CCn1nc(-c2ccccc2)ccc1=O | -4 | -4 | 15 | -15 | 53* | -53
